# High-throughput results deposited in PubChem by Sanford-Burnham Center for Chemical Genomics.
# In the library only some 28% were active in any assay of this set; here they are far more common.
# Mac1 fbg enh – enhancers of CD11b/CD18 adhesion to fibrinogen, primary screen, K562 cells, luminescence; Integrin beta-2 (Homo sapiens) + Integrin alpha-M (Homo sapiens), P05107+P11215; ATPlite luminescence; activation, % at 10 µM; 0.07% of 93,000 active;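 active means 10 µM primary screen giving 50% or more activity, confirmed by 40% or more on retest at that dose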
# Target sequence (P05107 whole entry, looked up, other chains not shown): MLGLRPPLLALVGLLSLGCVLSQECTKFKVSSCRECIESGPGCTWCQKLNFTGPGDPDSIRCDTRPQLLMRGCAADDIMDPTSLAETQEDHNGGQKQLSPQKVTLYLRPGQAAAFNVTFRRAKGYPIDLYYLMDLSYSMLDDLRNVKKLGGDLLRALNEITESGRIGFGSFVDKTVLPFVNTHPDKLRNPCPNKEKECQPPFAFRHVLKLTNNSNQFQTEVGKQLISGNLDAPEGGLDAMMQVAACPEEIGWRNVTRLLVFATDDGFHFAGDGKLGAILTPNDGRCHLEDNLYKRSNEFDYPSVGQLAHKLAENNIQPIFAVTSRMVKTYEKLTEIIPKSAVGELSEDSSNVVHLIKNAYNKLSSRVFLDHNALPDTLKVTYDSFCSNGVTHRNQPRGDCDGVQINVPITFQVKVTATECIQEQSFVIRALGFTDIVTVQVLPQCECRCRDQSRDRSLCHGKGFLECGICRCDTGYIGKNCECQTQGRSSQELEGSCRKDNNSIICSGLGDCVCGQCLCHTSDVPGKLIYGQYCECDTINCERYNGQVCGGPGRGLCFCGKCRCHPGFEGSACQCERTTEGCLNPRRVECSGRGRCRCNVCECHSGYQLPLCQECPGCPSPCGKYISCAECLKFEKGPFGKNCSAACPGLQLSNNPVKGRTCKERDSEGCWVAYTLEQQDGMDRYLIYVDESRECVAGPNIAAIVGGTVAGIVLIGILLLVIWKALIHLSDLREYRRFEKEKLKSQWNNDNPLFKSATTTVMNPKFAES
# CYP2C19 act – human CYP2C19 activators, primary screen, biochemical, luminescence. Cytochrome P450 2C19 (Homo sapiens), P33261. activation factor at 5 µM. AID 1025, 2008. 96,000 tested, under 10 active. recombinant CYP2C19, luciferin-H EGE luminescence; hits give high values; 0 = fully inhibited enzyme, 1 = untreated enzyme;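 active means activation factor of at least 2 at 5 µM in the primary screen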;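 further: 0 = wells with 2.5 mM tranylcypromine and 1 = vehicle-only wells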
# CYP2C19 inh – blockers of cytochrome P450 2C19 activity – biochemical, luminescence, ADME assay, primary screen | P33261 | CYP2C19 Supersomes, luciferin-H EGE luminescence, 30 min | inhibition, % at 5 µM | 21% of 96,000 active | AID 778, 2007;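 active means CYP2C19 inhibition above a set limit at 5 µM in the primary screen, cut at about 50% in these data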;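 further: plate controls were negative control wells for no effect and 2.5 mM tranylcypromine positive control for full effect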
# CYP2C9 inhib – blockers of cytochrome P450 2C9 activity – biochemical, luminescence, ADME assay, primary screen. P11712. CYP2C9 Supersomes, luciferin-H conversion. inhibition, % at 5 µM. 20% of 96,000 active. AID 777, 2007;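 active means blocking of liver enzyme CYP2C9 beyond about 50% at 5 µM, limit read from the data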
# CYP2C9 activ – human CYP2C9 activators, primary screen, biochemical, luminescence; 1.4% of 96,000 active; activation factor at 5 µM; Cytochrome P450 2C9 (Homo sapiens), P11712; recombinant CYP2C9, luciferin-H conversion; hits give high values; factor 1 = untreated enzyme, 0 = blocked;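 active means activation factor of 2 or more for CYP2C9 at a 5 µM dose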;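 further: 0 = sulfaphenazole-blocked wells and 1 = vehicle-only wells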
# CD11b adhes inh – inhibitors of CD11b/CD18 adhesion to fibrinogen, primary screen, K562 cells, luminescence. Integrin beta-2 (Homo sapiens) + Integrin alpha-M (Homo sapiens), P05107+P11215. ATPlite luminescence; Mn2+ added to activate the integrin. inhibition, % at 10 µM. 0.54% of 93,000 active. AID 1497, 2009;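 active means primary inhibition of 50% or more at 10 µM, then 40% or more on retest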
# An asterisk follows results filed as active; / = no result given.
SMILES,Mac1 fbg enh,CYP2C19 act,CYP2C19 inh,CYP2C9 inhib,CYP2C9 activ,CD11b adhes inh
CCOC(=O)C1=C(N)N2C(=O)CSC2=C(C(=O)OC)C1,-2,1.2,-15,46,0.5,1
COC(=O)[C@H](C)NC(=O)NC1CCN(Cc2ccccc2)CC1,1,1,0,4,1,2
OC(CN1CCOCC1)CN(c1ccccc1)c1ccccc1 (stereo unspecified),0,0.3,70*,65*,0.4,17
Cc1ccc(N=C(c2cccs2)N2CCOCC2)cc1,-1,0.3,73*,16,0.8,52
CC(=O)Nc1nc(=S)ss1,-3,1.1,-10,12,0.9,9
Cc1cc(NCCN2CCOCC2)n2ncc(-c3ccccc3)c2n1,-7,0.7,28,25,0.7,0
CCOc1ccc(NC(=O)COC(=O)Cc2ccc(S(=O)(=O)N3CCOCC3)s2)cc1,5,0.8,23,48,0.5,-27
CSc1nc(C)cc(SCC(=O)Nc2ccccc2)n1,1,0.1,90*,67*,0.3,4
CCOC(=O)c1c(C#N)c(SCC(=O)Nc2ccc(OC)cc2)nc2c1CN(CC)CC2,2,0.5,52*,98*,0,0
COc1ccc(N2CC(NC(=O)NCCC(C)C)CC2=O)cc1 (stereo unspecified),2,/,/,/,/,-11
CSc1nsc(SC)c1C(=O)N1CCN(S(=O)(=O)c2ccc(C)cc2)C1C (stereo unspecified),3,0.6,42,74*,0.3,0
CCOC(=O)C1=C(N)Oc2c(oc(CO)cc2=O)C1c1c(F)cccc1Cl (stereo unspecified),-2,0.3,71*,59*,0.4,0
Cc1cc(C)nc(N(C#N)CC(=O)N(c2ccccc2)C(C)C)n1,1,0.7,30,5,0.9,14
Cc1ccc(S(=O)(=O)c2c(N)n(CC3CCOC3)c3nc4ccccc4nc23)cc1 (stereo unspecified),-3,0.1,86*,82*,0.2,10
CCC(C(=O)N1CCN(c2ccccn2)CC1)n1nc(C)n2c(cc3occc32)c1=O (stereo unspecified),-4,0.5,46,91*,0.1,-9
CCNc1nc(NC(C)C)nc(N(C#N)Cc2ccccc2)n1,-2,0.8,24,8,0.9,8
COc1ccc(C(=O)Nn2c(SCC(=O)c3ccc(Cl)cc3)nc3ccccc3c2=O)cc1,-4,0.8,25,82*,0.2,-16
CC1=C(C)[N+](=O)C2CCCCC2N1[O-] (stereo unspecified),-8,1.1,-10,3,1,-6
CCOC(=O)CCS(=O)(=O)c1ccc(-c2ccc(S(=O)(=O)CCC(=O)OCC)cc2)cc1,3,1.2,-20,-4,1,11
Cc1cc(C)c2nc(SCC(=O)N3CCCCC3)c(C#N)cc2c1,0,1,0,-10,1.1,-4
O=C(O)C1C2C=CC(C2)C1C(=O)NC(c1ccccc1)c1ccccc1 (stereo unspecified),-4,1.2,-17,-35,1.3,-4
O=C(/C=C/c1c(Cl)cccc1Cl)NCCc1ccccc1,3,0.8,20,-167,2.7*,5
Cc1ccc(C2(CC(=O)N3CCCC3)CCOC(C(C)C)C2)cc1 (stereo unspecified),0,0.8,21,4,1,25
O=C(CSc1nnc(-c2ccncc2)o1)Oc1ccccc1,-3,1,-1,-5,1.1,-11
CCCCCCCCCCS(=O)(=O)N/N=C/c1ccc(O)cc1,1,/,/,/,/,12
SMILES,Mac1 fbg enh,CYP2C19 act,CYP2C19 inh,CYP2C9 inhib,CYP2C9 activ,CD11b adhes inh
CC(C)COc1cc(=O)[nH]c(SCC(C)C)n1,3,1,-1,11,0.9,-2
O=C(CN1C(=O)NC(Cc2ccccc2)C1=O)Nc1ccccc1 (stereo unspecified),6,0.9,10,-4,1,-32
COc1ccc(C2CC(c3ccccc3)=NN2c2ccc(/C=N/NC(=O)c3ccncc3)cc2)cc1 (stereo unspecified),/,0.8,17,56*,0.4,/
CCc1cc(=O)oc2cc(OC(C)C(=O)O)c(Cl)cc12 (stereo unspecified),-2,1.1,-12,21,0.8,8
CC(=O)Nc1cc(S(=O)(=O)Nc2cccc(C)c2)c(C)cc1C,/,0.4,65*,-56,1.6,/
COC(=O)c1ccc(CSc2nc(-c3ccco3)cc(C(F)(F)F)n2)o1,-2,0.7,34,75*,0.3,17
COCCNC(=O)C(c1ccc(F)cc1)N(Cc1ccco1)C(=O)CCC(=O)Nc1nccs1 (stereo unspecified),-2,0.5,53*,36,0.6,7
COc1ccc(Cl)cc1Nc1nc(NCCO)nc(N2CCCC2)n1,4,0.4,57*,59*,0.4,-47
CCOC(=O)C(O)(CCC(O)(C(=O)OCC)C(=O)OCC)C(=O)OCC,-7,0.8,19,-4,1,-9
CCCCOc1ccc(NC(=O)CSc2nnnn2C)cc1,0,1.2,-23,-9,1.1,-4
Cc1ccc(C(=O)NCCCn2ccnc2)o1,-3,0.3,72*,28,0.7,-5
CC1C(=O)CC(c2ccco2)NC1c1ccco1 (stereo unspecified),-2,0.3,69*,-8,1.1,-7
COc1ccc(NC(=O)c2cc(CN3C(=O)c4ccccc4C3=O)ccc2OC)cn1,27,0.7,33,78*,0.2,-1
CC1CCN(Cc2csc(N)n2)CC1,-5,1.3,-27,0,1,-5
Cc1cccc(NC2=C(Cl)C(=O)OC2NC(=O)c2ccccc2)c1 (stereo unspecified),-1,0.6,40,54*,0.5,9
c1ccc(CN2CCN(C3=Nc4cccc5cccc3c45)CC2)cc1,-1,0.4,57*,14,0.9,2
COC(=O)c1c(NS(=O)(=O)Cc2ccccc2)sc2c1CCCC2,1,0.1,93*,96*,0,3
Fc1ccc(-c2n[nH]c(=S)n2CC2CCCO2)cc1 (stereo unspecified),-4,0.8,22,22,0.8,-1
Nc1nnc(SCc2ccc(F)cc2Cl)s1,-1,0.1,91*,11,0.9,-2
CCOc1ccc(OCC)c(NC(=O)C2CCCN(c3ncccn3)C2)c1 (stereo unspecified),-1,0.4,60*,38,0.6,0
Cc1ccc(Cl)cc1NC(=O)CSC(N)=O,-5,0.3,72*,27,0.7,-14
CCOc1nnnc2c1sc1nc(N3CCOCC3)c3c(c12)CCCC3,2,0.1,94*,98*,0,-1
CCCC(=O)Nc1nc2c(c(=O)[nH]1)CCCC2,-2,1,3,-1,1,-2
CN(C)c1ccc(C(=O)c2ccc(N(C)C)c(N)c2)cc1N,-1,0.2,81*,-51,1.5,5
COc1ccc(NC(=O)c2cccc(S(=O)(=O)Nc3ccc(Br)cc3)c2)cn1,-11,/,/,/,/,103*
O=C(c1cccs1)N1CCC(N2CCN(c3ccccc3)CC2)CC1,-1,1,5,-1,1,4
